LmPK inh: inhibitors of Leishmania mexicana pyruvate kinase; Potency, µM (top dose mostly 57.5 µM), most hits filed as inhibitors; purified LmPK, Kinase-Glo ATP luminescence, 1 h; 0.37% of 290,000 active; Q27686
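In 50 mM imidazole pH 7.2 with 7 mM MgCl2, LmPK (0.1 nM) turned over PEP (0.5 mM) and ADP (0.1 mM) for 1 h at room temperature. Luciferase read-out of ATP.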
Giardia FBPA inh: inhibitors of Giardia lamblia fructose-1,6-bisphosphate aldolase. A8B2U2. purified Giardia FBPA. Potency, µM (doses to about 59.6 µM), actives largely listed as inhibitors. 0.71% of 290,000 active. AID 2451; note: nearly all actives have a fitted effect of over 55% in size
Target sequence (A8B2U2 whole entry, looked up): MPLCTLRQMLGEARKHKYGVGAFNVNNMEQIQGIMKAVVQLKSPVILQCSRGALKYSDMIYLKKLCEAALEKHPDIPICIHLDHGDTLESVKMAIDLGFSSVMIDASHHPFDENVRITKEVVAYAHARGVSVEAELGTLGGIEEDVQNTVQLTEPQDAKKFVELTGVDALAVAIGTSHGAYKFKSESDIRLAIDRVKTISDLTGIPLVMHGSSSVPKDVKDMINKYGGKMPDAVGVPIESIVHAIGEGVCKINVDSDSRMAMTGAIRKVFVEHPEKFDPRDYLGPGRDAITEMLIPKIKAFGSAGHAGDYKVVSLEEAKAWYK
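40 nM FBPA preincubated 10 min at RT with compound (up to 57.5 uM final), then substrate plus GAPDH/TPI/NAD/arsenate coupling and diaphorase/resazurin added. Fluorescence read after 20 min at RT, 525/598 nm.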
Shiga toxin inh: inhibitors of Shiga toxin in Vero cells; 9.2% of 290,000 active; Vero cells, Shiga toxin protein synthesis inhibition reporter; inhibition, % at 38.7 µM; AID 2315; in the data active = inhibition mostly above about 28%, no sharp cut-off; inactive = mostly below about 43%
Sm TGR block: S. mansoni TGR enzyme inhibition; Q962Y6; purified TGR, DTNB reduction, TNB absorbance 405 nm; Potency, µM (doses to about 114 µM), most hits filed as inhibitors; 3% of 360,000 active; AID 485364; note: nearly all actives have a fitted effect of over 60% in size
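TGR 20 nM + NADPH 100 uM (dispensed conc.), cpd preinc 15 min RT; start with NADPH (500 uM addition) then DTNB (15 mM addition). Kinetic TNB absorbance, 405 nm filter. Four-parameter Hill fit across titration.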
TbPYK inhibitor: T. brucei pyruvate kinase inhibition | Potency, µM (doses to about 76.8 µM), hits mostly inhibitors | TbPYK enzyme, Kinase-Glo Plus ATP luminescence, 45 min | Q57TT1 | 0.12% of 410,000 active; note: nearly all actives have a fitted effect of over 50% in size
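Luminescence from Kinase-Glo Plus, added after a 45-minute room-temperature reaction, served as the end-point read-out. The enzyme and substrate were preincubated with compound before ADP (130 uM final) initiated turnover. Concentration-effect curves came from normalized qHTS data.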
CHX counter: counter-screen for Shiga toxin inhibitors: cycloheximide protein synthesis inhibition; cell reporter, cycloheximide protein synthesis inhibition counterscreen; max response, %; 12% of 300,000 active; in the data active = max response mostly above about 13%, no sharp cut-off; inactive = mostly below about 14%; note: read at 38.3 µM for the half of the compounds with a filed dose
Each line names hits and unclear results; the compound was inactive in the other large screens. Only a selection was taken, and hits are over-represented in it overall. Unless noted, calls come from the whole dose curve; as a rule, active = well fitted curve in the direction sought with a large enough effect; inconclusive = small, poorly fitted or top-dose-only effect, or another doubt; inactive = no such curve, though single readings can be large; an effect the other way counts as inactive or inconclusive.

Cc1cc(N2CCOCC2)ccc1/C=C1/SC(=O)NC1=O	LmPK inh 16µM, TbPYK inhibitor inconclusive, CHX counter 31
COc1ccc(Br)cc1CN1CCN(C(=O)c2ccc(OC)c(OC)c2)CC1	Giardia FBPA inh inconclusive
COc1ccc(-n2nc(C(=O)NCCc3ccc(OC)c(OC)c3)c3c4ccccc4n(C)c3c2=O)cc1	none (no result: LmPK inh, Giardia FBPA inh)
O=C(c1c[nH]c2ccccc12)N1CCOCC1	Sm TGR block inconclusive
Cc1c(C(=O)Nc2ccc(F)c(Cl)c2)sc2nc3n(c(=O)c12)CCC3	none (no result: LmPK inh, Giardia FBPA inh, Shiga toxin inh, CHX counter)
N#C/C(=C\c1cccs1)C(=O)NCC1CCCO1 (stereo not given)	Shiga toxin inh 80, CHX counter 25
CCOc1ccc(C(=O)CSc2nnc(N)s2)cc1	Shiga toxin inh 73
Cc1ccc(C(=O)Nc2cccc(O)c2)cc1S(=O)(=O)N1CCCCCC1	Shiga toxin inh 61, CHX counter 54
CCc1ccc2c(CN3CCC(C(=O)OC)CC3)cc(=O)oc2c1	CHX counter 15.5
Cc1ccc(OCCSc2nc3ccc(NC(=O)c4ccco4)cc3s2)cc1	none (no result: LmPK inh, Giardia FBPA inh, Shiga toxin inh, CHX counter)
COc1ccc(CC(=O)Nc2sc3c(c2C(=O)Nc2ccc(C)cc2)CCCCC3)cc1	none (no result: LmPK inh, Giardia FBPA inh, Shiga toxin inh, CHX counter)
COc1ccccc1NC(=O)CC(c1ccc(F)cc1)c1ccco1 (stereo not given)	Sm TGR block inconclusive
Cn1c(=O)c2c(nc(CN3CCN(Cc4ccccc4)CC3)n2CCN2CCOCC2)n(C)c1=O	Sm TGR block 40µM
CCC(=O)Nc1cccc(NC(=S)NC(=O)c2ccccc2C)c1	Shiga toxin inh 72, Sm TGR block inconclusive, CHX counter 48
CCCSc1ccc(-c2nn(-c3ccccc3)cc2/C=C(/C#N)C(=O)N2CCOCC2)cc1	CHX counter 16
CCCc1cc(N2CCN(c3cc(Cl)ccc3C)CC2)n2cnnc2n1	none (no result: LmPK inh, Giardia FBPA inh, Shiga toxin inh, CHX counter)
COc1ccc(OC)c(CNS(=O)(=O)c2c(C(=O)N3CCCCCC3)c(C)n(C)c2C)c1	none (no result: LmPK inh, Giardia FBPA inh, Shiga toxin inh, CHX counter)
CCCOC(=O)c1ccc(NC(=O)CC(C)(C)C)cc1	Shiga toxin inh 54, CHX counter 34
Oc1[nH]c2ccccc2c1N=NC(=S)NCC1CCCO1 (stereo not given)	CHX counter 17
N/C(=N\OC(=O)c1ccc(Cl)cc1Cl)c1ccc(Cl)cc1	Shiga toxin inh 114, CHX counter 50
COc1ccc2cc(/C(C)=N/NC(=S)Nc3cc(S(=O)(=O)N4CCOCC4)ccc3N3CCOCC3)ccc2c1	CHX counter 20.5 (no result: Sm TGR block, TbPYK inhibitor)
CC1CCN(C(=O)CSc2nnc(-c3ccccc3Cl)o2)CC1	none (no result: LmPK inh, Giardia FBPA inh, Shiga toxin inh, CHX counter)
CCCc1ccc2oc(C(=O)N3CCC(C(N)=O)(N4CCCCC4)CC3)c(C)c2c1	none
CC(C)(C)C(=O)Nc1ccc(-c2cnco2)cc1	Shiga toxin inh 64, CHX counter 21
CCOc1ccc(-c2noc(CCC(=O)NCCc3ccccc3)n2)cc1OC	none
Cc1cc(Sc2nnc(N)s2)c2ccccc2n1	Sm TGR block 4µM
Cc1ccccc1OCC(=O)Nc1cccc(N(C)S(C)(=O)=O)c1	Shiga toxin inh active, CHX counter 15
CCOC(=O)C(=CNc1ccc2c(c1)c1ccccc1n2CC)C(=O)OCC	none
CCn1nnnc1SCC(=O)c1ccc(C)cc1	Shiga toxin inh 121, CHX counter 38
CCC(C)n1c(-c2cccc(S(=O)(=O)N3CCOCC3)c2)n[nH]c1=S (stereo not given)	TbPYK inhibitor 7.1µM (no result: LmPK inh, Giardia FBPA inh, Shiga toxin inh, CHX counter)
CCC(=O)Nc1cc(-c2nc3ccccc3s2)c(Cl)cc1Cl	none (no result: LmPK inh, Giardia FBPA inh, Shiga toxin inh, CHX counter)
Cc1cccc(NC(=O)c2c(C)cc(C)nc2SCC(=O)Nc2c(C)cc(C)cc2C)c1	none (no result: LmPK inh, Giardia FBPA inh, Shiga toxin inh, CHX counter)
COc1ccc(-c2noc(-c3ccccc3C(=O)NCc3ccco3)n2)cc1	CHX counter 15
COc1ccc(C(=O)Cc2ccc(OC)c(OC)c2)cc1	Shiga toxin inh 53, CHX counter 56
COc1ccccc1NC=C1C(=O)OC2(CCCCC2)OC1=O	CHX counter 31
O=C(NNC(=S)NCc1ccco1)c1cccs1	none
Cc1cnc(C(=O)Nc2ccccc2-c2ccc(C)o2)cn1	Giardia FBPA inh inconclusive, Sm TGR block 20µM
Cc1ccc(Nc2ccc([N+](=O)[O-])cn2)cc1Cl	Shiga toxin inh 46, CHX counter 27
NC(=O)Cc1ncc(C(F)(F)F)cc1Cl	none
CCOc1ccc(-c2cn3ccccc3n2)cc1	LmPK inh 13µM, TbPYK inhibitor inconclusive (no result: Sm TGR block)
COc1ccc(NC(=O)c2sc3nc(C)cc(C)c3c2N)cc1	Shiga toxin inh 43, CHX counter 34
CC(=O)N1N=C(c2cccc(NS(C)(=O)=O)c2)CC1c1ccc2c(c1)OCO2 (stereo not given)	CHX counter 12.6
CCCCCCCC/C=C\CCCCCCCC(=O)OC[C@@H](O)COP(=O)(O)O	none (no result: LmPK inh, Shiga toxin inh, Sm TGR block, TbPYK inhibitor, CHX counter)
Clc1ccc2nc(-c3ccc4c(c3)OCO4)cn2c1	LmPK inh inconclusive, Shiga toxin inh 76, CHX counter 35
COC(=O)[C@@]1(Cc2ccccc2)[C@H]2c3cc(C(=O)N(C)C)n(Cc4ccccc4)c3C[C@H]2CN1C(=O)c1ccccc1	none (no result: LmPK inh, Shiga toxin inh, Sm TGR block, TbPYK inhibitor, CHX counter)
O=C(NCCc1ccc(O)c(Br)c1)c1ccc(Br)o1	none (no result: LmPK inh, Giardia FBPA inh, Shiga toxin inh, Sm TGR block, CHX counter)
CCCN(c1c(C)n(C)n(-c2ccccc2)c1=O)S(=O)(=O)c1ccc(C)cc1	none (no result: LmPK inh, Giardia FBPA inh, Shiga toxin inh, CHX counter)
O=C(CCCc1cccs1)Nc1ccc2c(c1)OCO2	Shiga toxin inh 89, CHX counter 31
O=C(NCc1ccccc1)c1cncc(Br)c1	none
O=C(CSc1ccc(-c2cccs2)nn1)Nc1cccc(F)c1	none (no result: LmPK inh, Giardia FBPA inh, Shiga toxin inh, CHX counter)
CNc1cncc(-c2cnn(CC(C)C)c2)n1	none (no result: LmPK inh, Giardia FBPA inh, Shiga toxin inh, Sm TGR block, CHX counter)
COc1ccc(NC(=O)Nc2nnc(N(C)C3CCCCC3)s2)c(OC)c1	none (no result: LmPK inh, Giardia FBPA inh, Shiga toxin inh, CHX counter)
C#CCn1c(=NC(=O)c2ccc(Br)s2)sc2cccc(OC)c21	Shiga toxin inh 72.7, CHX counter 19.4
O=C(Nc1ccc2c(c1)OCO2)C(=O)c1c[nH]c2ccccc12	Shiga toxin inh 72.1, CHX counter 27.6 (no result: Giardia FBPA inh)
CCN(CC)C(=O)Cn1cc(C(=O)C(=O)Nc2ccc3c(c2)OCCO3)c2ccccc21	Shiga toxin inh 102.6, CHX counter 48.2
O=C(CC1C(=O)NCCN1Cc1c(F)cccc1Cl)NCc1ccccc1 (stereo not given)	none
CC(=O)Nc1ccccc1C(F)(F)F	none

Bioassay records as filed in PubChem.
